# Tests used:
# Assay in all cases: SPOT peptide array binding signal intensity (averaged, normalized) (arbitrary units (background-subtracted, floor 0; scale differs between SH3 domains)); higher = stronger binding of the SH3 domain to the peptide
# AgAbp1 = molecular target: AgAbp1
# Experimental: (§1)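 GST-tagged SH3 domains from S. cerevisiae (Sc), A. gossypii (Ag), C. albicans (Ca) and S. pombe (Sp) were incubated at 10 ug/ml overnight at 4 C on cellulose SPOT membranes carrying 292 synthetic 15-mer peptides mined from the S. cerevisiae proteome (cysteines replaced by serines). Binding was detected with anti-GST antibody, HRP secondary and chemiluminescence, quantified with Genespotter, and reported as normalized spot intensities averaged over biological replicates.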
# AgBbc1 = molecular target: AgBbc1
# Experimental: as §1
# AgBem1-D1 = molecular target: AgBem1-D1
# Experimental: as §1
# AgBzz1-D1 = molecular target: AgBzz1-D1
# Experimental: as §1
# AgBzz1-D2 = molecular target: AgBzz1-D2
# Experimental: as §1
# AgCyk3 = molecular target: AgCyk3
# Experimental: as §1
# AgFus1 = molecular target: AgFus1
# Experimental: as §1
# AgHof1 = molecular target: AgHof1
# Experimental: as §1
# AgHse1 = molecular target: AgHse1
# Experimental: as §1
# AgLsb1 = molecular target: AgLsb1
# Experimental: as §1
# AgLsb4 = molecular target: AgLsb4
# Experimental: as §1
# AgMyo5 = molecular target: AgMyo5
# Experimental: as §1
# AgNbp2 = molecular target: AgNbp2
# Experimental: as §1
# AgRvs167 = molecular target: AgRvs167
# Experimental: as §1
# AgSho1 = molecular target: AgSho1
# Experimental: as §1
# AgSla1-D1-D2 = molecular target: AgSla1-D1-D2
# Experimental: as §1
# AgSla1-D3 = molecular target: AgSla1-D3
# Experimental: as §1
# CaAbp1-D1 = molecular target: CaAbp1-D1
# Experimental: as §1
# CaAbp1-D2 = molecular target: CaAbp1-D2
# Experimental: as §1
# CaBbc1 = molecular target: CaBbc1
# Experimental: as §1
# CaBem1-D1 = molecular target: CaBem1-D1
# Experimental: as §1
# CaBzz1-D1 = molecular target: CaBzz1-D1
# Experimental: as §1
# CaBzz1-D2 = molecular target: CaBzz1-D2
# Experimental: as §1
# CaCyk3 = molecular target: CaCyk3
# Experimental: as §1
# CaFus1 = molecular target: CaFus1
# Experimental: as §1
# CaHof1 = molecular target: CaHof1
# Experimental: as §1
# CaHse1 = molecular target: CaHse1
# Experimental: as §1
# CaLsb1 = molecular target: CaLsb1
# Experimental: as §1
# CaLsb4 = molecular target: CaLsb4
# Experimental: as §1
# CaMyo5 = molecular target: CaMyo5
# Experimental: as §1
# CaNbp2 = molecular target: CaNbp2
# Experimental: as §1
# CaRvs167 = molecular target: CaRvs167
# Experimental: as §1
# CaRvs167-3 = molecular target: CaRvs167-3
# Experimental: as §1
# CaSho1 = molecular target: CaSho1
# Experimental: as §1
# CaSla1-D1-D2 = molecular target: CaSla1-D1-D2
# Experimental: as §1
# CaSla1-D3 = molecular target: CaSla1-D3
# Experimental: as §1
# ScAbp1 = molecular target: ScAbp1
# Experimental: as §1
# ScBbc1 = molecular target: ScBbc1
# Experimental: as §1
# ScBem1-D1 = molecular target: ScBem1-D1
# Experimental: as §1
# ScBzz1-D1 = molecular target: ScBzz1-D1
# Experimental: as §1
# ScBzz1-D2 = molecular target: ScBzz1-D2
# Experimental: as §1
# ScCyk3 = molecular target: ScCyk3
# Experimental: as §1
# ScFus1 = molecular target: ScFus1
# Experimental: as §1
# ScHof1 = molecular target: ScHof1
# Experimental: as §1
# ScHse1 = molecular target: ScHse1
# Experimental: as §1
# ScLsb1 = molecular target: ScLsb1
# Experimental: as §1
# ScLsb2 = molecular target: ScLsb2
# Experimental: as §1
# ScLsb3 = molecular target: ScLsb3
# Experimental: as §1
# ScLsb4 = molecular target: ScLsb4
# Experimental: as §1
# ScMyo3 = molecular target: ScMyo3
# Experimental: as §1
# ScMyo5 = molecular target: ScMyo5
# Experimental: as §1
# ScNbp2 = molecular target: ScNbp2
# Experimental: as §1
# ScPex13 = molecular target: ScPex13
# Experimental: as §1
# ScRvs167 = molecular target: ScRvs167
# Experimental: as §1
# ScSho1 = molecular target: ScSho1
# Experimental: as §1
# ScSla1-D1-D2 = molecular target: ScSla1-D1-D2
# Experimental: as §1
# ScSla1-D3 = molecular target: ScSla1-D3
# Experimental: as §1
# SpAbp1-D1 = molecular target: SpAbp1-D1
# Experimental: as §1
# SpBbc1 = molecular target: SpBbc1
# Experimental: as §1
# SpBzz1-D1 = molecular target: SpBzz1-D1
# Experimental: as §1
# SpBzz1-D2 = molecular target: SpBzz1-D2
# Experimental: as §1
# SpCyk3 = molecular target: SpCyk3
# Experimental: as §1
# SpHof1 = molecular target: SpHof1
# Experimental: as §1
# SpHof1-2 = molecular target: SpHof1-2
# Experimental: as §1
# SpHof1-3 = molecular target: SpHof1-3
# Experimental: as §1
# SpHse1 = molecular target: SpHse1
# Experimental: as §1
# SpLsb1 = molecular target: SpLsb1
# Experimental: as §1
# SpLsb4 = molecular target: SpLsb4
# Experimental: as §1
# SpMyo1 = molecular target: SpMyo1
# Experimental: as §1
# SpNbp2 = molecular target: SpNbp2
# Experimental: as §1
# SpPex13 = molecular target: SpPex13
# Experimental: as §1
# SpRvs167 = molecular target: SpRvs167
# Experimental: as §1
# SpSla1-D1-D2 = molecular target: SpSla1-D1-D2
# Experimental: as §1
# SpSla1-D3 = molecular target: SpSla1-D3
# Experimental: as §1
binder,measurement,setting,value
LYKRKPILLPDPKPL,SPOT peptide array binding signal intensity,AgAbp1,30.5
same,SPOT peptide array binding signal intensity,AgBbc1,≤ 0
same,SPOT peptide array binding signal intensity,AgBem1-D1,≤ 0
same,SPOT peptide array binding signal intensity,AgBzz1-D1,44
same,SPOT peptide array binding signal intensity,AgBzz1-D2,70
same,SPOT peptide array binding signal intensity,AgCyk3,≤ 0
same,SPOT peptide array binding signal intensity,AgFus1,≤ 0
same,SPOT peptide array binding signal intensity,AgHof1,11
same,SPOT peptide array binding signal intensity,AgHse1,93
same,SPOT peptide array binding signal intensity,AgLsb1,208
same,SPOT peptide array binding signal intensity,AgLsb4,1.5
same,SPOT peptide array binding signal intensity,AgMyo5,≤ 0
same,SPOT peptide array binding signal intensity,AgNbp2,4.5
same,SPOT peptide array binding signal intensity,AgRvs167,≤ 0
same,SPOT peptide array binding signal intensity,AgSho1,≤ 0
same,SPOT peptide array binding signal intensity,AgSla1-D1-D2,29
same,SPOT peptide array binding signal intensity,AgSla1-D3,9
same,SPOT peptide array binding signal intensity,CaAbp1-D1,292
same,SPOT peptide array binding signal intensity,CaAbp1-D2,140
same,SPOT peptide array binding signal intensity,CaBbc1,16.5
same,SPOT peptide array binding signal intensity,CaBem1-D1,≤ 0
same,SPOT peptide array binding signal intensity,CaBzz1-D1,150
same,SPOT peptide array binding signal intensity,CaBzz1-D2,40.8
same,SPOT peptide array binding signal intensity,CaCyk3,4
same,SPOT peptide array binding signal intensity,CaFus1,39
same,SPOT peptide array binding signal intensity,CaHof1,0.75
same,SPOT peptide array binding signal intensity,CaHse1,≤ 0
same,SPOT peptide array binding signal intensity,CaLsb1,228
same,SPOT peptide array binding signal intensity,CaLsb4,≤ 0
same,SPOT peptide array binding signal intensity,CaMyo5,≤ 0
same,SPOT peptide array binding signal intensity,CaNbp2,33
same,SPOT peptide array binding signal intensity,CaRvs167,7.67
same,SPOT peptide array binding signal intensity,CaRvs167-3,1.75
same,SPOT peptide array binding signal intensity,CaSho1,≤ 0
same,SPOT peptide array binding signal intensity,CaSla1-D1-D2,50
same,SPOT peptide array binding signal intensity,CaSla1-D3,≤ 0
same,SPOT peptide array binding signal intensity,ScAbp1,38
same,SPOT peptide array binding signal intensity,ScBbc1,2
same,SPOT peptide array binding signal intensity,ScBem1-D1,3
same,SPOT peptide array binding signal intensity,ScBzz1-D1,20.5
same,SPOT peptide array binding signal intensity,ScBzz1-D2,15.5
same,SPOT peptide array binding signal intensity,ScCyk3,≤ 0
same,SPOT peptide array binding signal intensity,ScFus1,≤ 0
same,SPOT peptide array binding signal intensity,ScHof1,≤ 0
same,SPOT peptide array binding signal intensity,ScHse1,267
same,SPOT peptide array binding signal intensity,ScLsb1,162
same,SPOT peptide array binding signal intensity,ScLsb2,838
same,SPOT peptide array binding signal intensity,ScLsb3,7
same,SPOT peptide array binding signal intensity,ScLsb4,≤ 0
same,SPOT peptide array binding signal intensity,ScMyo3,≤ 0
same,SPOT peptide array binding signal intensity,ScMyo5,0.5
same,SPOT peptide array binding signal intensity,ScNbp2,14.5
same,SPOT peptide array binding signal intensity,ScPex13,≤ 0
same,SPOT peptide array binding signal intensity,ScRvs167,16.7
same,SPOT peptide array binding signal intensity,ScSho1,62.5
same,SPOT peptide array binding signal intensity,ScSla1-D1-D2,135
same,SPOT peptide array binding signal intensity,ScSla1-D3,5
same,SPOT peptide array binding signal intensity,SpAbp1-D1,29
same,SPOT peptide array binding signal intensity,SpBbc1,≤ 0
same,SPOT peptide array binding signal intensity,SpBzz1-D1,188
same,SPOT peptide array binding signal intensity,SpBzz1-D2,0.5
same,SPOT peptide array binding signal intensity,SpCyk3,≤ 0
same,SPOT peptide array binding signal intensity,SpHof1,6.25
same,SPOT peptide array binding signal intensity,SpHof1-2,7.5
same,SPOT peptide array binding signal intensity,SpHof1-3,83
same,SPOT peptide array binding signal intensity,SpHse1,4
same,SPOT peptide array binding signal intensity,SpLsb1,19.8
same,SPOT peptide array binding signal intensity,SpLsb4,≤ 0
same,SPOT peptide array binding signal intensity,SpMyo1,≤ 0
same,SPOT peptide array binding signal intensity,SpNbp2,5.5
same,SPOT peptide array binding signal intensity,SpPex13,≤ 0
same,SPOT peptide array binding signal intensity,SpRvs167,12.3
same,SPOT peptide array binding signal intensity,SpSla1-D1-D2,≤ 0
same,SPOT peptide array binding signal intensity,SpSla1-D3,≤ 0

# Reference: the supplement of paper PMC4466140
